Experimental data taken from the supplement of paper PMC11732987, “Enantioselective OTUD7B fragment discovery through chemoproteomics screening and high-throughput optimisation” (Communications Chemistry, 2025).

How the values were obtained:
Assay in all cases: log2 ratio of Biotin-Ahx-Ub-VS probe labelling (fragment/DMSO); higher = less target engagement (more negative = stronger competition), active = hit call of the paper (q ≤ 0.05, log2 ratio ≤ -1)
Settings in all cases: compound concentration: 200 uM; treatment time: 3 h
[1] = target: USP34 (UniProt Q70CQ2)
Method in brief: (§1)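 Each value is an average log2 ratio of fragment to vehicle, tested by unpaired t-test. The underlying Spectronaut label-free quantities were global-median-normalised, and only proteins with ≥2 unique peptides were included. Triplicate HEK293T lysate samples (495 µg) were exposed to fragment at 200 µM or vehicle for 3 h, then to Biotin-Ahx-Ub-VS at 0.5 µM final for 1 h, before NeutrAvidin enrichment of labelled DUBs, LysC and trypsin digestion, and diaPASEF LC-MS/MS.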

[2] = target: T1, USP36 (UniProt Q9P275)
T1 sequence (whole entry): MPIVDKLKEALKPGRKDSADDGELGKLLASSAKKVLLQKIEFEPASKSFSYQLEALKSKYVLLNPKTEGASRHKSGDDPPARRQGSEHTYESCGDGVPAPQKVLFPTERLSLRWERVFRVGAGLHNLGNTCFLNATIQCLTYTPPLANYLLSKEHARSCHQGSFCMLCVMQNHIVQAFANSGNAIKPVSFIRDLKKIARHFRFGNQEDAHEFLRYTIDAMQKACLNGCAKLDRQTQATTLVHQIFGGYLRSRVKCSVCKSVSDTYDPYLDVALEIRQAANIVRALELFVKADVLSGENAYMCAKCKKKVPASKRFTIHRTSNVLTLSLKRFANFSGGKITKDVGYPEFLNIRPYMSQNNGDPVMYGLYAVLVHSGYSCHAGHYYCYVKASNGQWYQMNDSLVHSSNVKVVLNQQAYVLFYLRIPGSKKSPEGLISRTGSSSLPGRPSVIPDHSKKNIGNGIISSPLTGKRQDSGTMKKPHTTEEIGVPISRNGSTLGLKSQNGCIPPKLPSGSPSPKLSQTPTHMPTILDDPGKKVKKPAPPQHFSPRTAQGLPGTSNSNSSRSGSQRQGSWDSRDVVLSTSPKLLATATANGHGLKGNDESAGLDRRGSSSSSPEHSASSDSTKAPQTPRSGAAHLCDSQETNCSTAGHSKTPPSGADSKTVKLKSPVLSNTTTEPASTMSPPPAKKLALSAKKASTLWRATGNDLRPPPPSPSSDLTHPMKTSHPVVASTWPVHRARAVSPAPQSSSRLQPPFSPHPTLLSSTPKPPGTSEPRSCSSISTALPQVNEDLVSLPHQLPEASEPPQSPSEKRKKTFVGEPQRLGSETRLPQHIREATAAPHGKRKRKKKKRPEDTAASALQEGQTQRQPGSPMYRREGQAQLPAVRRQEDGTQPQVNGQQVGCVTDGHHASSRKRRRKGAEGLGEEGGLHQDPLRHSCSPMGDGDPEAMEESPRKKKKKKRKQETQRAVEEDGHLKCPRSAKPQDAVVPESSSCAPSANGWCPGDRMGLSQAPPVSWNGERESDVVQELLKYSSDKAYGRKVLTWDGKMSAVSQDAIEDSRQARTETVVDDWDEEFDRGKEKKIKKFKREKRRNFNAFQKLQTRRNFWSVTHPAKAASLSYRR
Method in brief: as §1

[3] = target: T2, USP38 (UniProt Q8NB14)
T2 sequence (whole entry): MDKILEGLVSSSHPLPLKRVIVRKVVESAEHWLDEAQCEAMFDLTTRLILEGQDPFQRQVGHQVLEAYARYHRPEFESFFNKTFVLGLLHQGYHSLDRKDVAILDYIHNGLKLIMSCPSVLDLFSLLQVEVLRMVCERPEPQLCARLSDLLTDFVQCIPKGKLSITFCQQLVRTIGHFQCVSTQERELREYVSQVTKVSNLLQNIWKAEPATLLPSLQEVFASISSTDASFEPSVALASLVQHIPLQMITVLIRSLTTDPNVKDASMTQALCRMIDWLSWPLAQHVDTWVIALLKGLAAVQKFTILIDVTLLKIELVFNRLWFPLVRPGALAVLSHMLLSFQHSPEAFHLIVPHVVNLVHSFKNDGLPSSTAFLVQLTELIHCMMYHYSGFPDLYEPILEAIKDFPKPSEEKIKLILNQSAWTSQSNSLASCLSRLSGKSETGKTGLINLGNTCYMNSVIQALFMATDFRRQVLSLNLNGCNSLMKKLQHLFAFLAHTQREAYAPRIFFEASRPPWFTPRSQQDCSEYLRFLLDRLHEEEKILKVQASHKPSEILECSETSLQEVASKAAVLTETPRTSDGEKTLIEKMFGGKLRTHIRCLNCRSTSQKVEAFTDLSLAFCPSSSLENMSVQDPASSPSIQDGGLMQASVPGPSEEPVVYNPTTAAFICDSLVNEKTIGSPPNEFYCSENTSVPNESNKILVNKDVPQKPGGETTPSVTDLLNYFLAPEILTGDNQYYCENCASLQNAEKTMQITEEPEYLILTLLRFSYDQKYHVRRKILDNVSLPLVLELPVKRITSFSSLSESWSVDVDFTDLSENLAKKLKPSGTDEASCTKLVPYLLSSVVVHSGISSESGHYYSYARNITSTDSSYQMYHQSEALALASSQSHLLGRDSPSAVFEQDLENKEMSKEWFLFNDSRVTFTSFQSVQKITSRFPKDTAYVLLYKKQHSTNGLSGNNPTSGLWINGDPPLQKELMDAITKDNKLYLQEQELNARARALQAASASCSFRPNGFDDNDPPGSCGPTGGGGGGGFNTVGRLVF
Method in brief: as §1

[4] = target: T3, USP39 (UniProt Q53GS9)
T3 sequence (whole entry): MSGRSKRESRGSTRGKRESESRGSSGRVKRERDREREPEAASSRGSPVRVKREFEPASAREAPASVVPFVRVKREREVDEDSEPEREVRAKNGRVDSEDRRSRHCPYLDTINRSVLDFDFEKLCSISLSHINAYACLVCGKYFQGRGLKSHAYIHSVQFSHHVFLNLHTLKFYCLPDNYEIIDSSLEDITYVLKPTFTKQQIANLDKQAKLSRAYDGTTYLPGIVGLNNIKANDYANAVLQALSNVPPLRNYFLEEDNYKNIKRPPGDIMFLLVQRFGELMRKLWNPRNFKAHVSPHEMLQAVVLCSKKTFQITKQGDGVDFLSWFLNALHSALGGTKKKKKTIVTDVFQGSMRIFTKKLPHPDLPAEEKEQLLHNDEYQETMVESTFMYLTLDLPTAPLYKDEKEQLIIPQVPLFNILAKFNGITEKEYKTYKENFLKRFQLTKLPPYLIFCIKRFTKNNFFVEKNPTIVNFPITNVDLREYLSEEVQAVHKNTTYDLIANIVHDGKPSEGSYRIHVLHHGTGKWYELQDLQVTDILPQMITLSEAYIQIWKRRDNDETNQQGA
Method in brief: as §1

[5] = target: T4, USP4 (UniProt Q13107)
T4 sequence (whole entry): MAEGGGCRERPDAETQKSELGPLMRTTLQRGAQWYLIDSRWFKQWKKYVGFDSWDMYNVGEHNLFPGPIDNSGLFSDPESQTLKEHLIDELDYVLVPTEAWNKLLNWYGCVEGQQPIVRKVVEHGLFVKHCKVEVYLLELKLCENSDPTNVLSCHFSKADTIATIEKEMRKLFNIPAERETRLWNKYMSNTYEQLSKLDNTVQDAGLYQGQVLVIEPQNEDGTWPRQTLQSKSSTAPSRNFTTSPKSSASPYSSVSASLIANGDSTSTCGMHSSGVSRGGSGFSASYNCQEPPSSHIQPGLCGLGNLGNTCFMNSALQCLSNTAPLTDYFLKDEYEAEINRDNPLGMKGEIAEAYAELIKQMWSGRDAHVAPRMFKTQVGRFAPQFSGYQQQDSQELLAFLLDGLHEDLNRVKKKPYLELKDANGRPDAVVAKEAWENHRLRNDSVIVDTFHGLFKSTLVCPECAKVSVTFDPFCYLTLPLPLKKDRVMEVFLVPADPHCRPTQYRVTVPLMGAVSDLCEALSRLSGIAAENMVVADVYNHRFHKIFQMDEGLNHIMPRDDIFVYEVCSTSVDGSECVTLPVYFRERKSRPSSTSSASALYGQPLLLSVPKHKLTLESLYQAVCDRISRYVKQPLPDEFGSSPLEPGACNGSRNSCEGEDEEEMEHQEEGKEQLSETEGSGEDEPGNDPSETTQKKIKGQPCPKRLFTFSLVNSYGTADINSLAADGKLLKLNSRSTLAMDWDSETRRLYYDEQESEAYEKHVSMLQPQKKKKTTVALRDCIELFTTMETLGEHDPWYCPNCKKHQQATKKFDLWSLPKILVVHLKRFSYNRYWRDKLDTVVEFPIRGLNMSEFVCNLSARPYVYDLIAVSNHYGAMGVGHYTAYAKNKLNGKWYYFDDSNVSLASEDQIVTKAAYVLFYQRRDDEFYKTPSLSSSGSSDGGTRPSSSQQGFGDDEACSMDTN
Method in brief: as §1

Measured: log2 ratio of Biotin-Ahx-Ub-VS probe labelling

Chain of USP34 (Q70CQ2 whole entry, the tested form may be a part): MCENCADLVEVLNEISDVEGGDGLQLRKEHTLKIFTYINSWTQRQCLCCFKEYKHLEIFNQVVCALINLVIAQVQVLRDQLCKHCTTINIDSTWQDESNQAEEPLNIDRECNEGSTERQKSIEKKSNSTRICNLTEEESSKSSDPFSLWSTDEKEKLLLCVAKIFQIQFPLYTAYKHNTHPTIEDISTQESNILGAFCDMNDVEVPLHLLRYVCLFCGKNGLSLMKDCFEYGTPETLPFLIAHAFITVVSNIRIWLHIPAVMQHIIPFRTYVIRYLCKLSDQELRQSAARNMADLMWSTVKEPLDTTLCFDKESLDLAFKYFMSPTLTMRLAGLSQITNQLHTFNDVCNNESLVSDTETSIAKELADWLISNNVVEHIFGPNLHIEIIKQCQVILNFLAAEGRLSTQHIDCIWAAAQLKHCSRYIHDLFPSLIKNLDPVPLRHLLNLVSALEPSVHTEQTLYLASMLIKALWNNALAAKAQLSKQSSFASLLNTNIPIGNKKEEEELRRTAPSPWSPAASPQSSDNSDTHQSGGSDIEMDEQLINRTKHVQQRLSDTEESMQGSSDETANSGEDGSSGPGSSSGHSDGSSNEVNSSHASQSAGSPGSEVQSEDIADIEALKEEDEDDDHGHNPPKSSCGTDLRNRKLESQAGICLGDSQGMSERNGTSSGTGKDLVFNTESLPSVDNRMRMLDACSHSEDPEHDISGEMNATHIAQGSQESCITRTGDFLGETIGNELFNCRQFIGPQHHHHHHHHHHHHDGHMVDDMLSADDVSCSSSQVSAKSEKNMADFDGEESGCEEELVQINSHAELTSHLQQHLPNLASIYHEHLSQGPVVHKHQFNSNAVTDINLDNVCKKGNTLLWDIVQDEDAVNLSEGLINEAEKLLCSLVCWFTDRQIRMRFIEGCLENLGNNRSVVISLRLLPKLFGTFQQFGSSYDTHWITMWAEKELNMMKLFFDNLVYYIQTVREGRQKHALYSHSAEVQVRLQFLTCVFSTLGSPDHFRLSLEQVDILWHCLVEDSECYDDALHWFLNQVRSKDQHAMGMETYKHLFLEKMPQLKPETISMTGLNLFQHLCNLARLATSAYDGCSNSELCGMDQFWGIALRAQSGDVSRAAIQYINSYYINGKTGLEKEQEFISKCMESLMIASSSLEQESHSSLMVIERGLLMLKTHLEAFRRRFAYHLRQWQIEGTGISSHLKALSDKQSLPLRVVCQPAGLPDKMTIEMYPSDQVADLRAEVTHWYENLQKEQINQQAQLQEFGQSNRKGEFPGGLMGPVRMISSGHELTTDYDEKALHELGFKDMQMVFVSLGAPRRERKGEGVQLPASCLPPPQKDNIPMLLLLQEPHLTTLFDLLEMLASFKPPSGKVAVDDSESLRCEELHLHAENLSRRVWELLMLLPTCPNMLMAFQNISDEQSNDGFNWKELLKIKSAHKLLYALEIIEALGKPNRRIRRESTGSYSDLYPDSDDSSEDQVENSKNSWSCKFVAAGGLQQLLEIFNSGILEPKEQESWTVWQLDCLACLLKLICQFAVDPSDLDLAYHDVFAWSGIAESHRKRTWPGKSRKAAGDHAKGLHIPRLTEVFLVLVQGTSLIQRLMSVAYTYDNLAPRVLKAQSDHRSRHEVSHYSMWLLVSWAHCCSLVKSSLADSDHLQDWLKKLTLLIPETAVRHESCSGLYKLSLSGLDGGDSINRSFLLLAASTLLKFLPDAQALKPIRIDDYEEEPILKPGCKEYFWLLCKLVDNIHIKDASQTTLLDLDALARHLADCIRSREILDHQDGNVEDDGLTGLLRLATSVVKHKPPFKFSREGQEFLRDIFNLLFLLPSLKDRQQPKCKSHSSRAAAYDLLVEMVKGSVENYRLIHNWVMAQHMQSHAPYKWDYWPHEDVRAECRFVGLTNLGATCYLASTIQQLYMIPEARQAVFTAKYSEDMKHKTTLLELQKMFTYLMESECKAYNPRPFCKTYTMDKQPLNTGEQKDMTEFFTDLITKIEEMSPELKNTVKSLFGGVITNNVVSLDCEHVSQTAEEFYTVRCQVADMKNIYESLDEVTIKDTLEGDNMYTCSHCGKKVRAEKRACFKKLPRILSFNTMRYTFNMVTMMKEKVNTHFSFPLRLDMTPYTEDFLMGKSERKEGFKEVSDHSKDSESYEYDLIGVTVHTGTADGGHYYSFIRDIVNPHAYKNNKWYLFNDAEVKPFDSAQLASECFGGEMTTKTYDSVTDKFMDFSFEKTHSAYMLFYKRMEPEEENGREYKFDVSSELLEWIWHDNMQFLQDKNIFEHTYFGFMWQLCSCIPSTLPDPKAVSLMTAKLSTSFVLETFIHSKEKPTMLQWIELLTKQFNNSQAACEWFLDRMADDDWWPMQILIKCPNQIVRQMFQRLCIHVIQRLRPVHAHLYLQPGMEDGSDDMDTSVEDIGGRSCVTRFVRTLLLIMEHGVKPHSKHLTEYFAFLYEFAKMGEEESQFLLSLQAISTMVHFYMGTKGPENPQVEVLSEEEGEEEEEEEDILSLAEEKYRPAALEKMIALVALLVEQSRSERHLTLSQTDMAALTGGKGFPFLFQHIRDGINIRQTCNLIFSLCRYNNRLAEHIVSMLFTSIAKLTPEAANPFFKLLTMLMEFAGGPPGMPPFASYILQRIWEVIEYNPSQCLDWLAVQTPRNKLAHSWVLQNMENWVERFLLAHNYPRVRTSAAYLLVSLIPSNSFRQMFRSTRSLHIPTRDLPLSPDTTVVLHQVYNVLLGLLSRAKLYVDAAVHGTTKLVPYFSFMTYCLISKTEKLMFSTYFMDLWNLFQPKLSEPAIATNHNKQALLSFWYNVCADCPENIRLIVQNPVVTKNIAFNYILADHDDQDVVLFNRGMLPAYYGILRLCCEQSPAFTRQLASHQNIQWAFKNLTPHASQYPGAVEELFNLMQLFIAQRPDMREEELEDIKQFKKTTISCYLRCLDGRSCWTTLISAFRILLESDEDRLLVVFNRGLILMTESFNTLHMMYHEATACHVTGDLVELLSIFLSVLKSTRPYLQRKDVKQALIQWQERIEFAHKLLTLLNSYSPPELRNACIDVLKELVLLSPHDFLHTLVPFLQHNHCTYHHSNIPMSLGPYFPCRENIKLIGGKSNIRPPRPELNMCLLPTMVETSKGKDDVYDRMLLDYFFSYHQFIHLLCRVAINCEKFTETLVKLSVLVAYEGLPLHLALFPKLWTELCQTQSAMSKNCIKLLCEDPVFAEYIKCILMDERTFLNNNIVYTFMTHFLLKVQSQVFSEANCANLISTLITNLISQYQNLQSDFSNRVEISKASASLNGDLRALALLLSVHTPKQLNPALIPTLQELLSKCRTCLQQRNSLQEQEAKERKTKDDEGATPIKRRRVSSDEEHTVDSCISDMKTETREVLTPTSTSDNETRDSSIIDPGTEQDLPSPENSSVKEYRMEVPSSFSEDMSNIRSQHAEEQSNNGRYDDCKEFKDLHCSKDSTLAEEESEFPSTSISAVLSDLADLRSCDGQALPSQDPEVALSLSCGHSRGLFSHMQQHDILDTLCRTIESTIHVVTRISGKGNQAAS

Cc1cccc(C)c1NC(=O)CCl
inactive: [1] -0.0998 | [2] -0.33 | [3] -0.0307 | [4] 0.204 | [5] -0.132
